Data on 38 molecules can be found in the supplement of paper PMC5641865, “A screen for kinase inhibitors identifies antimicrobial imidazopyridine aminofurazans as specific inhibitors of the Listeria monocytogenes PASTA kinase PrkA” (The Journal of Biological Chemistry, 2017).

Structures are written as SMILES. Values joined by “and” are separate entries in the source; they are usually repeats but may differ in a detail not shown here. Equal values may be shown once. Where a name gives a salt, the structure may show the parent alone. ± gives the standard deviation of the averaged measurements.
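Note: End-point A600 read in BHI broth at 37 °C with 2% DMSO, inhibition computed as (1 − OD with compound plus ceftriaxone ÷ OD with ceftriaxone only) × 100.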

This experiment deals with Listeria monocytogenes 10403S. Nature of the experiment: growth inhibition relative to ceftriaxone-alone control; higher = stronger potentiation of ceftriaxone growth inhibition. Particulars: 10 µM; ceftriaxone 1 ug/ml; 12 h.
As for `COc1cc(C)c(NC(=O)CN(C)C)cc1Nc1nc(Nc2cccc(F)c2C(N)=O)c2cc[nH]c2n1`, the growth inhibition was -5.99 ± 8.5%. For `COC(=O)Nc1ccc(-c2nc(N3CCOCC3)c3cnn(C4CCN(Cc5cccnc5)CC4)c3n2)cc1`, the growth inhibition is 33.8 ± 29%. In the case of `N#Cc1ccc(Oc2nccc(-c3c(-c4ccc(F)cc4)ncn3C3CCNCC3)n2)cc1`, the growth inhibition is -15.2 ± 18%.

Consider `O=C1NC(=O)/C(=C/c2ccc3nccc(-c4ccncc4)c3c2)S1`, for which the growth inhibition worked out at 19.4 ± 3.5%.

Turning to `CC(=O)Nc1cccc(-n2c(=O)n(C3CC3)c(=O)c3c(Nc4ccc(I)cc4F)n(C)c(=O)c(C)c32)c1`, the growth inhibition came to 31.3 ± 12%. For `Cc1[nH]c(/C=C2\C(=O)Nc3ccccc32)c(C)c1CCC(=O)O`, the growth inhibition worked out at 98.7 ± 2.4%. As to `C[C@@H](Oc1cc(-n2cnc3ccc(OC4CCN(C)CC4)cc32)sc1C(N)=O)c1ccccc1Cl`, the growth inhibition was 0.604 ± 2.5%. Next, `O=C1Nc2ccccc2C1=C1CCc2cc(O)ccc21`: 7.57 ± 3.2%.

Regarding `O=C1NC(=O)C(c2cccc(Cl)c2)=C1Nc1ccc(Cl)c(C(=O)O)c1`, the growth inhibition came out at 9.83 ± 0.41%. Regarding `C[C@@H](Oc1cc(-c2cnn(C3CCNCC3)c2)cnc1N)c1c(Cl)ccc(F)c1Cl`, the growth inhibition amounted to 94.9 ± 5.1%. Next, `CCc1cccc(CC)c1NC(=O)N1Cc2[nH]nc(NC(=O)c3ccc(N4CCN(C)CC4)cc3)c2C1`: 33.1 ± 4.9%. For `CN1CC[C@H](c2c(O)cc(O)c3c(=O)cc(-c4ccccc4Cl)oc23)[C@H](O)C1` [Flavopiridol HCl] the value was 10.3 ± 6.8%. For `CCN(CC)Cc1ccc(Nc2nccc(-c3cnn4ncccc34)n2)cc1` the value was -11.5 ± 14%; for `Cc1ccc(C(=O)NC(C)C)cc1-c1ccc(C(=O)NCC2CC2)cc1`, -1.2 ± 0.17%; for `COc1c(C(N)=O)cc(-c2ccc(Cl)cc2)cc1-c1ccc(S(N)(=O)=O)cc1`, 1.37 ± 1.2%. With `Cc1ccc(Nc2ccnc(Nc3cccc(C(N)=O)c3)n2)cc1O`, the growth inhibition is -4.84 ± 3.2%. Next, `O=C(NCCCNc1nc(Nc2cccc(NC(=O)N3CCCC3)c2)ncc1I)c1cccs1`: -19.4 ± 21%. For `NS(=O)(=O)c1ccc(NC=C2C(=O)Nc3ccc4ncsc4c32)cc1` the value was -8.58 ± 4.7%; for `COC(=O)Nc1nc2cc(Oc3ccc(NC(=O)Nc4cccc(Br)c4)cc3)ccc2[nH]1`, -0.0344 ± 20%. For `O=C(Nc1c[nH]nc1-c1nc2ccc(CN3CCOCC3)cc2[nH]1)NC1CC1` the value was 55.7 ± 25%; for `CN1CCN(C(=O)c2ccc(NC(=O)Nc3ccc(N(C)c4ccnc(Nc5ccc(CS(C)(=O)=O)cc5)n4)cc3)cc2)CC1`, -5.87 ± 3.3%. For `CO[C@H]1C[C@@H]2CC[C@@H](C)[C@@](O)(O2)C(=O)C(=O)N2CCCC[C@H]2C(=O)O[C@H]([C@H](C)C[C@@H]2CC[C@@H](O)[C@H](OC)C2)CC(=O)[C@H](C)/C=C(\C)[C@@H](O)[C@@H](OC)C(=O)[C@H](C)C[C@H](C)/C=C/C=C/C=C/1C` [Rapamycin (Sirolimus)], the growth inhibition was found to be 30.2 ± 26%. Consider `COc1ccc(S(=O)(=O)N(C(C)=O)c2ccccc2/C=C/c2cc[n+]([O-])cc2)cc1`, for which the growth inhibition was determined as 13.3 ± 8.8%.

As for `COC(=O)Nc1nc2ccc(Oc3ccc(NC(=O)Nc4cccc(Cl)c4)cc3)cc2[nH]1`, the growth inhibition is -4.18 ± 4.6%.

`NC(=O)c1sc(-n2cnc3ccccc32)cc1OCc1ccccc1Br`: the growth inhibition was -4.4 ± 0.65%. For `Cc1cc(C(C)Nc2ccccc2)c2nc(N3CCOCC3)cc(=O)n2c1` (stereo not drawn) the value was 24.3 ± 9.5%. As for `O=C(NOC[C@H](O)CO)c1ccc(F)c(F)c1Nc1ccc(I)cc1F`, the growth inhibition is 78.4 ± 6.9%.

On to `COc1ncc(-c2ccc3nccc(-c4ccnnc4)c3c2)cc1NS(=O)(=O)c1ccc(F)cc1F`, for which the growth inhibition turned out to be 12.8 ± 7.8%. For `CS(=O)(=O)CCNCc1ccc(-c2ccc3ncnc(Nc4ccc(OCc5ccccc5)c(Cl)c4)c3c2)o1` the value was -9.81 ± 12%. Next, `COc1ccc(-c2oc3ncnc(N)c3c2-c2ccc(NC(=O)Nc3cc(C(F)(F)F)ccc3F)cc2)cc1`: -3.49 ± 7.6%; `CS(=O)(=O)CCN(CC#N)Cc1ccc(-c2ccc3ncnc(Nc4ccc(OCc5cccc(F)c5)c(Cl)c4)c3c2)o1`: 1.01 ± 5.1%. Next, `COc1ccccc1-c1cc(/C=C2\C(=O)Nc3ncc(Br)cc32)cc(Br)c1O`: -8.54 ± 8.1%; `C[C@@H]1CCN(C(=O)CC#N)C[C@@H]1N(C)c1ncnc2[nH]ccc12`: 11.4% and 15.6%; `N#C/C(=C\c1ccc(O)c(O)c1)C(=O)NCc1ccccc1`: 28.7 ± 25%. As for `CCn1cc(-c2ccnc3[nH]ccc23)c(-c2cccc(NC(=O)Nc3ccc(OCc4ccccc4)cc3)c2)n1`, the growth inhibition is -0.807 ± 2.3%. Consider `Cc1c2ccc(N(C)c3ccnc(Nc4cccc(S(N)(=O)=O)c4)n3)cc2nn1C`, for which the growth inhibition is 2.52 ± 4.2%. Regarding `Cc1nnc(-c2ccc(C)c(-c3ccc(C(=O)Nc4cccc(C#N)c4)cc3)c2)o1`, the growth inhibition amounted to 6.6 ± 12%. Consider `CCc1nn2ncccc2c1-c1ccnc(NC2CC2)n1`, for which the growth inhibition was -4.93 ± 3%.
